Results from ChEMBL document CHEMBL4513216, “Probing the Open Global Health Chemical Diversity Library for Multistage-Active Starting Points for Next-Generation Antimalarials” (ACS Infect Dis, 2020).
Among all 69,000 compounds or so, about 8,600 (12%) showed an effect of 50% or more. Shown is part of a subset that was picked to be rich in strong results.

Tested on: Plasmodium berghei
Experiment: Screen against P. berghei liver stage (PbLuc), transformed with Luciferase, at 10uM
Type: functional, HepG2
Conditions: tested at 10 uM

| Compound | INHIBITION [%] |
| --- | --- |
| O=c1[nH]cnc2c1CCN(S(=O)(=O)c1ccc(OC(F)(F)F)cc1)C2 | -10.1 |
| COCCN(C)C(C(=O)O)c1ccc(F)c(C)c1 (stereo not given) | 14 |
| c1ccc(CN2CCOC3(CCN(c4ncccn4)CC3)C2)nc1 | 14.2 |
| Cc1nc(C2CCCN2CC(=O)N2CCc3ccccc32)no1 (stereo not given) | 46.2 |
| COCCn1ccc2c(C(=O)O)cccc21 | 17.7 |
| CCS(=O)(=O)N1Cc2nccn2CC(Cn2cncn2)C1 (stereo not given) | 20.6 |
| CN1CCC(CNC(=O)NCc2ccc(F)cc2)CC1 | -33 |
| Nc1cc(N2CCCC(Cc3ccc(F)cc3F)(C(=O)O)C2)ncn1 (stereo not given) | 34.4 |
| CCC(CNC(=O)Nc1cnn(CC)c1)N1CCCC1 (stereo not given) | 39.5 |
| CC(C)(O)CCc1ccc(C(=O)N2CCN(CCS(C)(=O)=O)CC2)cc1 | 16.8 |
| O=C(NCCn1ccnc1)C1COCC(=O)N1Cc1ccccc1 (stereo not given) | 66.1 |
| Cc1n[nH]c(C)c1C1COCCN1c1ncnc2sccc12 (stereo not given) | 71.4 |
| CC(NC(=O)C1CCCCC1)c1cc(O)nc(-c2cccnc2)n1 (stereo not given) | -6.002 |
| O=C(Cn1nc(-c2ccc(F)cc2)oc1=O)NCc1ccccc1F | -69.9 |
| COc1cccc(C(O)C(=O)N(C)CCc2ccccn2)c1 (stereo not given) | 47.7 |
| O=C(c1cnc(-c2ncccn2)s1)N1CCCC(n2cccn2)C1 (stereo not given) | 21 |
| COC[C@]1(O)CCN(c2cc(OC)ncn2)CC1(C)C | -31.7 |
| O=C(NCc1cncc2c1CCN(C1CCOCC1)C2)c1ccno1 | 34.5 |
| OCC1(Cc2ccccc2F)CCCN(c2ccc3ccccc3n2)C1 (stereo not given) | 89.9 |
| CC(=O)N1CC2(CCN(c3ccc4ccccc4n3)CC2)CC1C(=O)O (stereo not given) | 44 |
| COc1cc(N2CCCC(CO)(Cc3ccccc3F)C2)ncn1 (stereo not given) | 84.9 |
| CC(C)(O)CCc1cccc(C(=O)N2Cc3cnn(CCO)c3C2)c1 | 14 |

| Compound | INHIBITION [%] |
| --- | --- |
| O=C(CCSc1ccccc1F)NCc1cccnc1 | -0.514 |
| N#Cc1ccc(Cl)cc1N1CCC(OC2CCOCC2)CC1 | 35.2 |
| Cc1cc(CN(C)C(=O)c2ccc(Cl)cc2N2CCCC2=O)no1 | -9.37 |
| Cn1ccc2ccc(C(=O)NC3CCOC(C)(C)C3)cc21 (stereo not given) | 11.7 |
| O=C(c1cc(=O)n(-c2ccccc2)[nH]1)N1CCOCC(O)C1 (stereo not given) | 0.546 |
| CCOc1ccc2c(c1)C=C(C(=O)NC(C)Cn1cccn1)CO2 (stereo not given) | 2.91 |
| Cc1noc(C2CCN(C(=O)c3ccc(C(F)(F)F)nc3)CC2)n1 | -34.025 |
| CC(C)n1cnnc1C1CCCN(S(=O)(=O)CC2CCCC2)C1 (stereo not given) | 76.5 |
| C[C@H]1CN(C(=O)N(C)C)C[C@@]12CCN(c1ccsc1)C2=O | 36.9 |
| FC(F)Oc1ccc(CNCc2cc(Br)c3c(c2)OCO3)cc1 | 80.8 |
| COc1ccc(OCCNCCn2cccn2)cc1 | 0.932 |
| CCc1cc(CN2C[C@@H]3CC[C@H]2CN(C2Cc4ccccc4C2)C3)on1 | 57.1 |
| Cc1nc(CN2CCC3(CCN(Cc4cnn(C)c4)CC3)C2=O)cs1 | -22.1 |
| Fc1cnc(N2CCOC3(CCN(Cc4cccs4)CC3)C2)nc1 | 48.4 |
| C=Cc1cccc(CN2C[C@@H]3CC[C@H]2CN(Cc2c(C)noc2C)C3)c1 | -19.2 |
| CC(C)(O)CCc1ccc(C(=O)N2CCN(CC3CCCC3)CC2)cc1 | 26.6 |
| CSCC(=O)N1CCCC(CCC(=O)N(C)CCc2ccccn2)C1 (stereo not given) | 29.2 |
| Cc1c(NC(=O)NC2CN3CCC2CC3)cccc1C(=O)N1CCCC1 (stereo not given) | 21.5 |
| Cc1nc(CN2CCOC(Cn3cccn3)C2)no1 (stereo not given) | 4.71 |
| O=C(NCC(F)F)c1ccc(S(=O)(=O)NCCc2ccncc2)cc1 | 52.2 |
| O=C1COC2(CCN(C(=O)c3ccco3)CC2)CN1Cc1ccccn1 | 28.2 |
| COCCN(Cc1noc(-c2ccc(OC)cc2)n1)C1CC1 | 15.5 |

| Compound | INHIBITION [%] |
| --- | --- |
| Cc1ccc(NC2CCN(C(=O)c3ccncc3)CC2)nn1 | -39.7 |
| O=S(=O)(C1CC1)N1Cc2nccn2CC(Cn2cncn2)C1 (stereo not given) | 68.3 |
| CCn1cc(CNCC(c2ccc(C)s2)N2CCOCC2)cn1 (stereo not given) | 14.9 |
| CN(CCc1ccccc1)c1cnn(CC2COCCO2)c(=O)c1 (stereo not given) | -42.8 |
| Cc1nc(CN2CCN(c3ccc(Cl)cn3)CC2)no1 | -52.4 |
| COCCn1cncc1Cn1ncc2ccccc2c1=O | 13 |
| Cc1cnn(CC2CCCN2Cc2ncc(-c3ccc(F)cc3)o2)c1 (stereo not given) | 2.3 |
| COC(=O)C1CCN(C(=O)Cn2ccc(-c3ccsc3)n2)CC1 | -46.4 |
| CCC(C(=O)NCCc1ccn(-c2ccccc2)n1)N1CCCC1=O (stereo not given) | -21 |
| CCC(C(=O)N1CCCSCC1)N1CCCC1=O (stereo not given) | 21.5 |
| COc1ccc(F)cc1C(=O)C1CCCN(Cc2ccc(C)s2)C1 (stereo not given) | 43.9 |
| CN(C)c1nc(N)nc(CN2CCCC2c2ccsc2)n1 (stereo not given) | 25.5 |
| Cc1nc(CCNC(Cc2ccncc2)C(F)(F)F)cs1 (stereo not given) | 59.3 |
| COc1c(NS(=O)(=O)c2ccc(C)c(C)c2)c(C)nn1C | 51.1 |
| CCn1cc(Cl)c(C(=O)NCCCN(C)C)n1 | 39.1 |
| O=C1CCc2cc(NC(=O)C3CCCN3c3nccs3)ccc2N1 (stereo not given) | 24.3165 |
| CCc1noc(CN2C[C@@H]3CC[C@H]2CN(C2Cc4ccccc4C2)C3)n1 | 12.8 |
| COC(=O)c1sccc1S(=O)(=O)N1CCC(Oc2cccc(C)n2)CC1 | 21.8 |
| O=C(Nc1ccccc1)N1C[C@@H]2CC[C@H]1CN(Cc1ccccc1)C2 | 32.5 |
| COc1ncccc1CNC(=O)N1CCCC1c1ccsc1 (stereo not given) | -24.2 |
| COCCN1CCCn2c(nc(CNS(C)(=O)=O)cc2=O)C1 | 25.8 |
| COCCC1(C(=O)O)CCCN(Cc2cc3c(cc2C)OCO3)C1 (stereo not given) | 57.2 |

| Compound | INHIBITION [%] |
| --- | --- |
| Clc1cnccc1N1CCC(OC2CCOCC2)CC1 | 48.5 |
| CC1CCCCN1C(=O)c1nc2c(n1C(C)C)CCN(C)C2 (stereo not given) | 58.5 |
| CNC(=O)N1CC[C@@H]2CN(Cc3cccnc3)S(=O)(=O)[C@@H]2CC1 | 22.2 |
| CC(C(=O)NCC1CCN(c2ccncc2)CC1)S(C)(=O)=O (stereo not given) | -7.94 |
| CCN(CCNC(=O)c1ccccc1Br)C1CC1 | -2.42 |
| COc1ccc(CN(C)c2nccc(-c3cn(C)nc3C)n2)cc1 | -7.76 |
| CN1CCc2c(C#N)c(NCc3ccncc3)n3cnnc3c2C1 | 10.1 |
| O=C(C1CCOCC1)N(CCc1ccccc1)C1CCOC1 (stereo not given) | -5.33 |
| CCN(CCNC(=O)c1ccccc1OCCOC)C1CC1 | 58.8 |
| CCN(C)S(=O)(=O)NCC1(c2ccccc2Br)CC1 | 51 |
| COc1ccc(CN2C[C@@H](OCc3ccccn3)[C@H]3COC[C@H]32)cc1 | 34.7 |
| CC(C)=CCN1CCc2onc(-c3ccc(F)c(F)c3)c2C1 | 5.78 |
| CC(=O)Nc1nc(C(=O)N2CCCC(c3cc(C)[nH]n3)C2)cs1 (stereo not given) | 22.3 |
| Cc1ccccc1CNC(=O)Cn1nc(-c2ccc(F)cc2)oc1=O | 50.15 |
| Cc1cccc(CNC2CC(=O)N(CCc3cccc(Cl)c3)C2)n1 (stereo not given) | -13 |
| CCCS(=O)(=O)NCc1cccnc1OCC | -1.53 |
| CC(C)n1ccc2ccc(C(=O)NC3CN4CCC3CC4)cc21 (stereo not given) | 58.2 |
| CN(Cc1ccccc1Br)C(=O)Cn1nc(-c2ccc(F)cc2)oc1=O | 26.8 |
| CC(C)CS(=O)(=O)CC(=O)N1CCCC1c1noc(C2CC2)n1 (stereo not given) | 29 |
| Cc1ccc(C(CNCc2ccc(C#N)cc2)N2CCOCC2)s1 (stereo not given) | 69.7 |
| COCC1CN(c2ccc3c(Cl)ccnc3c2F)CCO1 (stereo not given) | 84.2 |
| O=C1NCCO[C@H]2CN(C(=O)Cc3cccs3)CC[C@@H]12 | 14 |

| Compound | INHIBITION [%] |
| --- | --- |
| Cc1cccc(CS(=O)(=O)c2nnc([C@@H](N)Cc3ccccc3)o2)c1 | 23.1 |
| Cc1cnn(CCNCc2ccc(OCc3csc(C)n3)cc2)c1 | -37.9 |
| Cc1cc(O)nc(C2CN(CCO)CCO2)n1 (stereo not given) | 50.8 |
| O=C(N1CCCO1)[C@@]12CCO[C@@H]1CCN(C1CCCCC1)C2 | 13 |
| CCOCCNC(=O)[C@@H]1CCCN1c1nccc(Nc2ccccc2)n1 | 6.55 |
| O=C(c1ccc(S(=O)(=O)NCc2ccncc2)cc1)N1CCNCC1 | 19.5 |
| CCN(CC)c1ncc(Cl)c(C(=O)NC2CCc3nccn3C2)n1 (stereo not given) | 76.7 |
| O=C(CCn1cccc1)NCc1ccc(CN2CCCCCC2)o1 | 37.4 |
| Cn1cc(CCNCc2cc(Br)c3c(c2)OCO3)cn1 | 37.6 |
| N#Cc1cc(C#N)c(SCC(=O)Nc2ccc(F)cc2)nc1N | 35.1 |
| CC(C)c1nc(C2CCCN2C(=O)c2ccc3nncn3c2)no1 (stereo not given) | 5.11 |
| C=c1ccoc1=C1NN=C(CNCCn2cc(C)cn2)O1 | -25.9 |
| O=C(Nc1cnc2n1CCCC2)C1CCNCC1 | 18.7 |
| FC(F)(F)c1cc(C2CCCN(Cc3cccnc3)C2)n[nH]1 (stereo not given) | 35 |
| NC(=O)CN1CCCC(C(=O)N2CCC(O)(Cc3ccccc3)CC2)C1 (stereo not given) | 8.07 |
| Fc1ccc(CN2CCC(F)(F)C3(CCN(c4cnccn4)C3)C2)cc1 (stereo not given) | 1.61 |
| Fc1ccccc1-c1noc2c1CN(CC1CC1)CC2 | 55.4 |
| CNc1cc(C2CCCNC2)nc(C)n1 (stereo not given) | 16.4875 |
| Cc1ccc(N2CCC3(CN(CCO)CCC3(F)F)C2)nn1 (stereo not given) | 39.5 |
| CN(C)C(=O)CN1CCC(c2nnc(Cn3cccn3)n2C2CC2)CC1 | 16.3 |
| Cn1ccc2cc(C(=O)NC3CCS(=O)(=O)C3)ccc21 (stereo not given) | -42.5 |
| Cc1nn(C)c(N2CCOCC2)c1CNC1CCN(C2CC2)CC1 | -21.7 |
